Assay outcomes as filed in PubChem BioAssay.
Most compounds without a hit are left out; they make up all but 4.7% or so of the library.
ADAM10 inh: ADAM10 inhibition, QFRET primary screen. O14672. recombinant ADAM10, EDANS/DABCYL FRET peptide cleavage, 3 h. inhibition, % at 7 µM. 370,000 compounds, 0.62% hits. AID 720582;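 active = inhibition above a per-campaign cutoff equal to the mean of compounds falling between control-based bounds plus 3 SD, cut at about 20% in these data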
MPTP block: blocks calcium-induced mitochondrial swelling; isolated mouse mitochondria, Ca2+ swelling absorbance, 30 min; inhibition, % at 10 µM; 360,000 compounds, 1.4% hits;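 active = inhibition of 50% or more, scaled per plate between neutral and stimulator controls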
proKLK7 act: activators of human kallikrein-7 zymogen; 370,000 compounds, 0.9% hits; activation, % at 7 µM; purified proKLK7, EDANS-DABCYL substrate fluorescence; 100% is mature enzyme control, 0% vehicle; P49862; AID 652039;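 active = activation above the mean of all tested compounds plus 3 SD, computed per campaign excluding outliers beyond control limits, cut at about 13% in these data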
DSG3 Ab inh: blocks pemphigus antibody binding to human desmoglein-3; P32926; DSG3-coupled beads, scFv-anti-DSG3-GFP binding, flow cytometry; active compounds read low; binding (percent of control), % at 10 µM; 310,000 compounds, 0.48% hits; AID 588358;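 active = binding more than 3 SD below its plate's average and above zero; inconclusive = below that plate limit but binding exactly zero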;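 note: hits lower antibody fragment binding to DSG3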
rCAG RNA binder: r(CAG) repeat RNA binding | AID 651821 | TO-PRO-1 dye displacement fluorescence | 370,000 compounds, 1.3% hits | inhibition, % at 3 µM;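 active = inhibition above the plate cutoff, the mean of all test compounds on that plate plus 3 SD, cut at about 35% in these data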;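 note: higher means more dye released from RNA so lower well fluorescence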
ADAM17 inh: inhibitors of human ADAM17 | recombinant ADAM17, EDANS/DABCYL FRET peptide cleavage | inhibition, % at 6.95 µM | P78536 | 370,000 compounds, 0.83% hits;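 active = inhibition above the mean of compounds lying between control limits plus 3 SD, set per campaign, cut at about 8.5% in these data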
MPTP counter: Rhodamine 123 counter-screen of mitochondrial pore hits | inhibition, % at 10 µM | 5,000 compounds, 78% hits | isolated mitochondria, membrane potential, Rhodamine 123 fluorescence | shares compounds with MPTP block; in the data active = inhibition above about 22%
rCAG binder conf: r(CAG) RNA repeat binding, confirmation. shares compounds with rCAG RNA binder. TO-PRO-1 dye displacement fluorescence. inhibition, % at 3 µM. 4,300 compounds, 70% hits. AID 652065;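 active = inhibition above a per-plate cutoff, the mean inhibition of sample wells plus 3 SD, cut at about 35% in these data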;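 note: loss of TO-PRO-1 fluorescence as compound displaces dye from 1x1 AA loop RNA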
dCAG dye counter: disrupts DNA CAG TO-PRO-1 complex, flagging rCAG hits. inhibition, % at 3 µM. 4,300 compounds, 94% hits. d(CAG) DNA oligo TO-PRO-1 dye displacement, fluorescence. shares compounds with rCAG RNA binder;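 active = inhibition above its plate's cutoff, the mean test-well inhibition plus 3 SD, cut at about 4.8% in these data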;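 note: hits displace the dye from DNA and so lower well fluorescence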
ADAM10 confirm: human ADAM10 inhibition, confirmation; ADAM10 QFRET peptide cleavage, EDANS fluorescence; shares compounds with ADAM10 inh; 2,100 compounds, 1% hits; inhibition, % at 6.95 µM; AID 743208;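 active = inhibition above about 20% chosen separately for each screening run, limit read from the data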
ADAM17 counter: ADAM17 inhibition, counter-screen for ADAM10 exosite hits; shares compounds with ADAM10 inh; ADAM17 QFRET peptide cleavage, EDANS fluorescence; inhibition, % at 6.95 µM; 2,100 compounds, 0.5% hits;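 active = mean triplicate inhibition above the solvent-only control wells' mean plus 3 SD, cut at about 12% in these data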
ADAM10 ctr: inhibits human ADAM10 in ADAM17 exosite counter-screen. shares compounds with ADAM17 inh. recombinant ADAM10, EDANS/DABCYL FRET peptide cleavage, 3 h. inhibition, % at 6.95 µM. 2,900 compounds, 47% hits. AID 743256;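 active = mean inhibition over the triplicate runs exceeds the activity threshold set in the earlier primary screen, cut at about 20% in these data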
ADAM17 confirm: human ADAM17 inhibition, confirmation | shares compounds with ADAM17 inh | recombinant ADAM17, EDANS/DABCYL QFRET peptide cleavage | inhibition, % at 6.95 µM | 2,900 compounds, 65% hits | AID 743257;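 active = mean inhibition across replicates above the hit cutoff set in the primary screen, cut at about 8.5% in these data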
Each line names hits and unclear results; the compound was inactive in the other large screens (follow-up assays come after a bar, where shown).

OCCNC(=S)NCCc1ccccc1	none
COc1ccc(NC(=S)NC(NC(=O)c2ccc(Cl)cc2Cl)C(Cl)(Cl)Cl)c([N+](=O)[O-])c1 (centres undefined)	ADAM10 inh 21.9, MPTP block 86.6, ADAM17 inh 8.8 | MPTP counter 53.8 | ADAM10 confirm inactive | ADAM17 counter inactive | ADAM10 ctr 31.1 | ADAM17 confirm 17.3
S=C(NCc1ccccc1)NCc1cccc(CNC(=S)NCc2ccccc2)c1	MPTP block 83.6, ADAM17 inh 9.3 | MPTP counter 77.8 | ADAM10 ctr 21.7 | ADAM17 confirm 14.1
COCC1CN(CCc2ccc(F)cc2)S(=O)(=O)c2c(OCCN3C(=O)[C@@H]4[C@H](C3=O)[C@@H]3C=C[C@H]4C3)cccc2O1 (some centres undefined)	none (no result: MPTP block, DSG3 Ab inh)
CSc1ccccc1NC(=O)Nc1cccc(Cl)c1	MPTP block 61.7, ADAM17 inh 9.7 | MPTP counter 85.2 | ADAM10 ctr inactive | ADAM17 confirm 10.1
Cc1ccc(-n2cnc3scc(-c4cccs4)c3c2=O)cc1	none
S=C(NCCc1ccc(Cl)cc1)Nc1ccc(Cl)cc1Cl	ADAM10 inh 29, MPTP block 86, ADAM17 inh 16 | MPTP counter 86 | ADAM10 ctr 34 | ADAM17 confirm 19
Cc1ccccc1OCCn1cc(C(=S)N2CCCC2)c2ccccc21	none
COc1cc(NC(=O)NC2CCCCN(Cc3ccc(Cl)cc3)C2=O)cc(OC)c1 (centres undefined)	none (no result: MPTP block, DSG3 Ab inh)
N#C/C(=C\c1ccc([N+](=O)[O-])o1)c1nc2ccccc2[nH]1	none (no result: MPTP block, DSG3 Ab inh)
O=[N+]([O-])c1cc(-n2cnnn2)ccc1N1CCC(Cc2ccccc2)CC1	ADAM10 inh 26.4, MPTP block 75.3, ADAM17 inh 11.9 | MPTP counter 57.0 | ADAM10 ctr inactive | ADAM17 confirm 9.2
Cc1cccc(Oc2cc(NC(=O)c3ccccc3)cc([N+](=O)[O-])c2)c1	ADAM10 inh 22, MPTP block 68, ADAM17 inh 9.0 (no result: DSG3 Ab inh) | MPTP counter 81 | ADAM10 confirm inactive | ADAM17 counter inactive | ADAM10 ctr inactive | ADAM17 confirm 12
O=C(NC(NC(=S)Nc1cccc(Cl)c1)C(Cl)(Cl)Cl)OCc1ccccc1 (centres undefined)	ADAM10 inh 28.4, MPTP block 91.1, ADAM17 inh 10.3 | MPTP counter 76.3 | ADAM10 confirm inactive | ADAM17 counter inactive | ADAM10 ctr 35.0 | ADAM17 confirm 20.2
O=C(CCc1c[nH]c2ccccc12)Nc1ccc(Oc2cccnc2)cc1	none (no result: MPTP block, DSG3 Ab inh)
CCc1cc(/C(Cc2ccccn2)=N\O)c(O)cc1O	none
O=S(=O)(Nc1ccc2c(c1)OCCO2)c1ccc2oc3ccccc3c2c1	ADAM10 inh 24, MPTP block 68, ADAM17 inh 11 | MPTP counter 81 | ADAM10 confirm inactive | ADAM17 counter inactive | ADAM10 ctr 26 | ADAM17 confirm 14
O=C(NC1CCCCC1)c1ccc2ccccc2c1	none
